The source of these data is PubChem BioAssay (NCATS).

Structures are written as SMILES. Where “and” joins values, the source holds several entries; their conditions need not be identical. Equal entries are not always repeated. Records with an inconclusive call do not appear. More than one record can exist for a structure, and the calls need not agree. Calls of active or inactive are those of the source. Unless noted, calls follow the shape of the dose curve; as a rule, active = well fitted curve in either direction with a large enough effect (not every such curve was filed as active); inconclusive = small, poorly fitted or top-dose-only effect, or another doubt; inactive = flat fitted curve, though single readings scatter. Bounds are passed on as bounds.

Test [1] can be described thus: AP1 Signaling Pathway (AID 357).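 Also: ME-180 reporter cells stimulated with EGF at its EC50 level; % is scaled to controls: 0 for no effect and ±100 for the full control effect.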 To be noted: ME-180 AP-1-bla reporter, EGF-induced, beta-lactamase ratio, 5 h. The essentials: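 In this screen, ME-180 cells in Opti-MEM with 0.5% dialyzed FBS received EC50 EGF and compound titrations for 5 h. AP-1 reporter beta-lactamase was detected via CCF4 ratio, giving AC50 for positive and negative modulators.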
The target of test [2] is Cytochrome P450 1A2 (Homo sapiens) (UniProt P05177). The test is described as follows: p450-cyp1a2 (AID 410; calls by dose curve; also: potency is read from the fitted curve at half-maximal effect;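 as to activity change, negative = inhibition: -100% = full effect of reference inhibitor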). The essentials: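 Human CYP1A2 (20nM) demethylated Luciferin-ME at its Km (100uM) in 100mM KPO4. After 10 min compound preincubation, NADPH regeneration ran the reaction 60 min at room temperature. Luciferin was read by luminescence, normalized to 57 uM furafylline.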

Test [3] in a line: NFAT Signaling Pathway (AID 444).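 Also: carbachol stimulus at about its EC50 of 1 µM final; % is scaled to controls: 0 for no effect and ±100 for the full control effect.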 To be noted: Jurkat NFAT-bla M1, carbachol, beta-lactamase ratio, 5 h. The essentials: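 Jurkat cells with NFAT-driven β-lactamase reporter and co-expressed M1 receptor, stimulated with carbachol (final 1 uM, ~EC50), compound titration, 5 h at 37 °C. CCF4 loaded 1 h at RT; 460/530 nm ratio gave %activity and AC50.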
A short description of test [4]: Stat Signaling Pathway (AID 446).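 Also: ME-180 cervical cancer cells given 40 pM IL-6 alongside compound; SIE-controlled beta-lactamase reporter measured as 460/530 nm FRET emission ratio; % is scaled to controls: 0 for no effect and ±100 for the full control effect.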 Conditions: ME-180 SIE beta-lactamase reporter, IL-6 stimulated, 5 h. The essentials: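 Reporter line: ME-180 cervical carcinoma, SIE-beta-lactamase. Treatment: compound with 40 pM IL-6, 5 hrs, 37 C, in low-serum OPTI-MEM with 10 mM HEPES pH 7.3. Detection: 460/530 nm fluorescence.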
Test [5] addresses Mitogen-activated protein kinase 10 (Mus musculus) (UniProt Q61831). Kind of test: JNK3 AlphaScreen Assay (AID 530).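 Also: kinase came from lysate of stimulated human HepG2 cells; signal reports phosphorylation of biotinylated GST-cJun 1-79 at Ser73 with 10 µM ATP; % is scaled to controls: 0 for no effect and ±100 for the full control effect.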 The essentials: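 qHTS format: compounds tested as titrations against IL-1beta/TNF-alpha-activated HepG2 lysate JNK3 with biotin-GST-cJun substrate and 10 uM ATP at room temperature. Loss of anti-phospho-cJun AlphaScreen signal indicates inhibition.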
(In Alpha technology, singlet oxygen from a donor bead excites a nearby acceptor bead.)

Test [6] concerns the target 3',5'-cyclic-AMP phosphodiesterase 4B (Homo sapiens) (UniProt Q07343). The test is described as follows: qHTS Assay for Inhibitors of PDE-IV (AID 607; active = well fitted activation curve with a large enough effect in the main read-out, with a control signal flat, not every such curve was filed as active; also: % of control where 0% means no effect). The essentials:
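Cell-based read-out of cAMP via a modified cyclic nucleotide-gated channel and membrane potential dye (535/590 nm) in HEK293 cells expressing PDE4 endogenously. Compounds tested up to 22.9 uM final; 100 uM RO 20-1724 reference.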
In general terms: Quantitative high-throughput screening tests each substance at several concentrations.

For test [7], the target named is Pyruvate kinase (Leishmania mexicana) (UniProt Q27686). Kind of test: qHTS Validation Assay for Inhibitors of Leishmania Mexicana Pyruvate Kinase (AID 945; active = well fitted curve in the direction sought with a large enough effect; an effect the other way counts as inactive or inconclusive;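 also: 0% = DMSO only neutral control wells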). The essentials:
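Purified LmPYK (E451W mutant, 0.2 nM) was incubated 1 h at room temperature with 0.5 mM PEP and 0.1 mM ADP in 50 mM imidazole pH 7.2, 50 mM KCl, 7 mM MgCl2; ATP formed was read by PKLight luminescence, normalized to DMSO wells.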

Test [8] addresses Alpha-galactosidase A (Homo sapiens) (UniProt P06280). The test is described as follows: Counterscreen for Glucocerebrosidase Inhibitors: qHTS Assay for Human alpha-Galactosidase at pH 4.5 (AID 992; active = well fitted curve in the direction sought with a large enough effect; an effect the other way counts as inactive or inconclusive; also: 0% is about no effect). The essentials: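 Quantitative HTS: compounds tested from 0.7 nM up to 77 uM against 2 nM enzyme with 80 uM 4-MU alpha-D-galactopyranoside. The 20 min room-temperature reaction is stopped with 1M NaOH/1M glycine, pH 10.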

Test [9] addresses alpha-glucosidase (Oryza sativa, rice) (UniProt Q653V4). The test is described as follows: Counterscreen for Glucocerebrosidase Inhibitors: qHTS Assay for Rice alpha-Glucosidase at pH 5.0 (AID 997; active = well fitted curve in the direction sought with a large enough effect; an effect the other way counts as inactive or inconclusive;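 also: 0% = full activity with enzyme and -100% = basal without enzyme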). The essentials:
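Rice alpha-glucosidase (4 nM final) with 400 uM 4-methylumbelliferyl-alpha-D-glucopyranoside in citrate buffer pH 5.0, 20 min at room temperature, stopped at pH 10; fluorescence 365/440 nm, compounds 0.7 nM–77 uM, AC50 from Hill fits.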
In general terms: A counterscreen serves to expose hits that act by an unwanted route or on another target.

A short description of test [10]: qHTS Assay for Lipid Storage Modulators (AID 1519; calls by dose curve). Conditions: Drosophila S3 cells, BODIPY lipid droplet/cell ratio, laser cytometry, cells loaded with oleic acid; for activity change, negative = inhibition: at 25.7 µM (top of the series). The essentials: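 Cells seeded at 5,000 per well were treated with compounds over a concentration series and loaded with oleic acid (400 uM, as added). Lipid droplet fluorescence (488 nm excitation, 500-530 nm channel) was read by laser-scanning cytometry and normalized to 20 uM Triacsin C.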

The target of test [11] is ATP-dependent 6-phosphofructokinase (Trypanosoma brucei brucei) (UniProt O15648). Kind of test: qHTS Assay to Find Inhibitors of T. brucei phosphofructokinase: hit validation (AID 492961; active = well fitted curve in the direction sought with a large enough effect; an effect the other way counts as inactive or inconclusive). The essentials: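 Compounds titrated; %activity normalized to 0x and 1x enzyme controls, curve-fitted. Readout: ADP-Glo luminescence after 45 min room-temperature reaction of 1.25 nM PFK, 0.1 mM ATP, 0.5 mM F6P, pH 8.0.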

Test [12] addresses Luciferin 4-monooxygenase (Photinus pyralis) (UniProt P08659). Kind of test: Biochemical firefly luciferase enzyme assay for NPC (AID 624030; active = well fitted curve in the direction sought with a large enough effect; an effect the other way counts as inactive or inconclusive;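 also: purified P. pyralis luciferase at 10 nM with luciferin and ATP substrate; 0% = DMSO and -100% = full luciferase inhibition by PTC124 control; nearly all actives have a fitted effect of over 70% in size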). The essentials:
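Purified P. pyralis luciferase at 10 nM in 50 mM Tris Acetate (final), luminescence read within 5 minutes of enzyme addition to compounds. Activity normalised to PTC124 versus DMSO; concentration-response curves classed by r2, magnitude and activity.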

Test [13] is described as follows: qHTS profiling for inhibitors of Plasmodium falciparum proliferation (AID 504749; active = well fitted curve in the direction sought with a large enough effect; an effect the other way counts as inactive or inconclusive; also: potency is read from the fitted curve at half-maximal effect;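 as to activity, negative = inhibition: 0% = DMSO vehicle and full inhibition = artemisinin control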; as to all read-outs here: nearly all actives have a fitted effect of over 60% in size). Conditions: P. falciparum in erythrocytes, SYBR Green DNA, 72 h; for activity, negative = inhibition: at 28.7 µM (top of the series). The essentials: (§1)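 Readout was DNA-dye fluorescence from lysed cultures, ex 485/em 535 nm. Parasitized red cells had grown 72 h with compound; data scaled between 0.29 uM artemisinin and DMSO wells and corrected using vehicle-only plates.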

The subject of another test is AS120. Described as above. Conditions: P. falciparum in erythrocytes, SYBR Green DNA, 72 h; series mostly up to 28.7 µM. The essentials: as §1
The next test deals with CP238. The description is as above. Conditions: P. falciparum in erythrocytes, SYBR Green DNA, 72 h; series mostly up to 12.8 µM. The essentials: as §1
The subject of another test is CP265. Described as above. To be noted: P. falciparum in erythrocytes, SYBR Green DNA, 72 h; series mostly up to 12.8 µM. The essentials:
as §1

For another test, the system named is FAB9. The test is described as above. Conditions: P. falciparum in erythrocytes, SYBR Green DNA, 72 h; series mostly up to 12.8 µM. The essentials:
as §1

In test [14] the target is Glucocorticoid receptor (Homo sapiens) (UniProt P04150). The test is described as follows: GR-GFP Redistribution (AID 450;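 active = compounds whose dose series gives a full or clear partial fitted curve of increased nuclear translocation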; also: potency is read from the fitted curve at half-maximal effect). To be noted: U2OS GR-GFP nuclear translocation, laser cytometry, 2 h.
The target is the same in test [15]. The test is described as follows: GR-EFC Redistribution (AID 451; calls by dose curve; also: potency is read from the fitted curve at half-maximal effect). To be noted: CHO-K1 GR-EFC translocation, beta-gal luminescence, 2 h. The essentials: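 CHO-K1 cells expressing nuclear EA and GR-ED fragments of b-gal; compounds titrated up to 46 uM final, 2 h at 37 C. GR nuclear translocation read as complemented b-gal luminescence after 1 h RT detection.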

For test [16], the target named is Ubiquitin carboxyl-terminal hydrolase 1 (Homo sapiens) (UniProt O94782). The test is described as follows: Inhibitors of USP1/UAF1: Pilot qHTS (AID 504865; active = well fitted curve in the direction sought with a large enough effect; an effect the other way counts as inactive or inconclusive;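 also: rhodamine fluorescence freed from ubiquitin-rhodamine substrate followed over time; top concentration of the series differs between compounds; % is scaled to controls: 0 for no effect and ±100 for the full control effect; nearly all actives have a fitted effect of over 35% in size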). The essentials: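 USP1/UAF1 complex at 1 nM preincubated 15 min at room temperature with compound, then Ub-Rho substrate added at 150 nM final. Fluorescence (480/540 nm) read kinetically in 50 mM HEPES pH 7.8, 0.5 mM EDTA, 1 mM TCEP, 0.1 mg/ml BSA, 0.01% Tween-20.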

Setting [17] is: measured here: cell count channel max response.
The mark [18] stands for this setting: measured here: lipid channel max response.

Sequence of Alpha-galactosidase A (Homo sapiens) (P06280 whole entry, looked up): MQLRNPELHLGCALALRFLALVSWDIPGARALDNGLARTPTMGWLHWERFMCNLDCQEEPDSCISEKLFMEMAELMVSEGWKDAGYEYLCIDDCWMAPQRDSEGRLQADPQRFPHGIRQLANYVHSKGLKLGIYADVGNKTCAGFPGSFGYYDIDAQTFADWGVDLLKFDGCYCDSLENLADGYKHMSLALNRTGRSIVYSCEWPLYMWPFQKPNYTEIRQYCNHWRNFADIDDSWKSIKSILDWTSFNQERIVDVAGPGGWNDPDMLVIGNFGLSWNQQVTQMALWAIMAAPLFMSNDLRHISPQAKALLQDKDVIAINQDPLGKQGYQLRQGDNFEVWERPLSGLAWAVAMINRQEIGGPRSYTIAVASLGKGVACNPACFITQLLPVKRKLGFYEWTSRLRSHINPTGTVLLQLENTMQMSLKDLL
Sequence of Pyruvate kinase (Leishmania mexicana) (Q27686 2-499 E452W): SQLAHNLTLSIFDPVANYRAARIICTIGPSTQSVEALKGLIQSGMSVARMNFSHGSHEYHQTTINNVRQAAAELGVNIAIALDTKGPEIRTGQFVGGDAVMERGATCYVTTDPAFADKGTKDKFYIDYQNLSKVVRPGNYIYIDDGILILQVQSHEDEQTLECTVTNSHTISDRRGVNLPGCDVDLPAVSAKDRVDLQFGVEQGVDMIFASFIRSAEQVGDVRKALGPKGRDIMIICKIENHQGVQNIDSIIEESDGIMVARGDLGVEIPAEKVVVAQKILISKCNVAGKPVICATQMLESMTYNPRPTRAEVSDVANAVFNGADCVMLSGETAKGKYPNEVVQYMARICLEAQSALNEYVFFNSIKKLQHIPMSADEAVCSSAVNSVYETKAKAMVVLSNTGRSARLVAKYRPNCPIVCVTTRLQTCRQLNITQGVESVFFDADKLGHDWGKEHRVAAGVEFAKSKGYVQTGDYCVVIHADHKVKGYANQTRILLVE
Sequence of Cytochrome P450 1A2 (Homo sapiens) (P05177 whole entry, looked up): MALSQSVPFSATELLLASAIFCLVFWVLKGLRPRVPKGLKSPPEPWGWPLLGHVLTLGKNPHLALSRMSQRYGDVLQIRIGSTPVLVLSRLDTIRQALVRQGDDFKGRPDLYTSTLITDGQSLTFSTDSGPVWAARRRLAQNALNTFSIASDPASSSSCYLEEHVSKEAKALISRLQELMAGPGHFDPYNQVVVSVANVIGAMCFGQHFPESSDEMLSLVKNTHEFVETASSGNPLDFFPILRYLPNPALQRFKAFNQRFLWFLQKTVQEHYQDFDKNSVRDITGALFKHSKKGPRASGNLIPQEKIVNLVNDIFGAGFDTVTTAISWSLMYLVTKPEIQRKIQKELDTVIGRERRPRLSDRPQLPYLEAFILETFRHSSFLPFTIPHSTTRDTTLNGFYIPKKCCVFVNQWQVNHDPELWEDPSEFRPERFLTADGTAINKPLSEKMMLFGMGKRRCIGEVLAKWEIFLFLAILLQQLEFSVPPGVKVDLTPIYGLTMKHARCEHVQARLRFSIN
Sequence of Glucocorticoid receptor (Homo sapiens) (P04150 whole entry, looked up, the tested form may be a part): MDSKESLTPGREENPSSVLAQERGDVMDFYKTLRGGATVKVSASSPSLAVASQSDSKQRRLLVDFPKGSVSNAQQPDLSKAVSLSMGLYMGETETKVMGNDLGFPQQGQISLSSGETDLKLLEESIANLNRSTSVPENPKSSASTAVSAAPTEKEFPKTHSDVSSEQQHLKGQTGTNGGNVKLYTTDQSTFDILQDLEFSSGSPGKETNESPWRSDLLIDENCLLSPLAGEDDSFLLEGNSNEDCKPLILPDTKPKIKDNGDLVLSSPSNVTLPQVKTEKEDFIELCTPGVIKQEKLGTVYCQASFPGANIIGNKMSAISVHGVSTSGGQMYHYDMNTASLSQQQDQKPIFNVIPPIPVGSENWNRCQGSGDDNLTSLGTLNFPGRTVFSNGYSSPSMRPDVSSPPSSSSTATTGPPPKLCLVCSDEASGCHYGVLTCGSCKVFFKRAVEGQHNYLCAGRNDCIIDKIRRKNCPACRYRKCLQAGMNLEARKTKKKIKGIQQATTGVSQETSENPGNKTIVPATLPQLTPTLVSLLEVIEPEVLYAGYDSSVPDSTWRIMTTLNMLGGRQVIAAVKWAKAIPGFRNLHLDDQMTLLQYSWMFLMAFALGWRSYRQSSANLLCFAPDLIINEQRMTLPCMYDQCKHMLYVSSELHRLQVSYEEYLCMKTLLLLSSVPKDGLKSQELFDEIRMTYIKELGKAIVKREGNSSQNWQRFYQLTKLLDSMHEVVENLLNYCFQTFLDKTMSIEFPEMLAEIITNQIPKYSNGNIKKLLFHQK
Sequence of 3',5'-cyclic-AMP phosphodiesterase 4B (Homo sapiens) (Q07343 whole entry, looked up): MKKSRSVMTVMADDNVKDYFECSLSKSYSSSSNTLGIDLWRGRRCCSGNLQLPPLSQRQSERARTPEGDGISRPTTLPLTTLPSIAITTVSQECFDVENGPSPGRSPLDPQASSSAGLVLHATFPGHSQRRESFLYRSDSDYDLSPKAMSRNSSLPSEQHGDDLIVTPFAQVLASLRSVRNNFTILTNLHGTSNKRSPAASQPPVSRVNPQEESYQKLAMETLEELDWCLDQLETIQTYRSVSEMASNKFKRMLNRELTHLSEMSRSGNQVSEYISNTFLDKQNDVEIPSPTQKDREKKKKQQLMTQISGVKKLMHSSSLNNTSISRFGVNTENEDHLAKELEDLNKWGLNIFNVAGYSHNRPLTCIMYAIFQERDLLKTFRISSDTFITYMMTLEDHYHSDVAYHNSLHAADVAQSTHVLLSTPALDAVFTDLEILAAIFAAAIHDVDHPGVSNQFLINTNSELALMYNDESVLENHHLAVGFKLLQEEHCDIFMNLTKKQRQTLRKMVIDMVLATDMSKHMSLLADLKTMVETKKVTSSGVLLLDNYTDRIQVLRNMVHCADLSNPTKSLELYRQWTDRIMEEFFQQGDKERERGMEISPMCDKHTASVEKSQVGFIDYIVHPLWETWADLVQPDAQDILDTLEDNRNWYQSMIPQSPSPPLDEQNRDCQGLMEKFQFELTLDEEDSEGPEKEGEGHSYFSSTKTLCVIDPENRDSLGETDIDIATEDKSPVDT
Sequence of Ubiquitin carboxyl-terminal hydrolase 1 (Homo sapiens) (O94782 whole entry, looked up): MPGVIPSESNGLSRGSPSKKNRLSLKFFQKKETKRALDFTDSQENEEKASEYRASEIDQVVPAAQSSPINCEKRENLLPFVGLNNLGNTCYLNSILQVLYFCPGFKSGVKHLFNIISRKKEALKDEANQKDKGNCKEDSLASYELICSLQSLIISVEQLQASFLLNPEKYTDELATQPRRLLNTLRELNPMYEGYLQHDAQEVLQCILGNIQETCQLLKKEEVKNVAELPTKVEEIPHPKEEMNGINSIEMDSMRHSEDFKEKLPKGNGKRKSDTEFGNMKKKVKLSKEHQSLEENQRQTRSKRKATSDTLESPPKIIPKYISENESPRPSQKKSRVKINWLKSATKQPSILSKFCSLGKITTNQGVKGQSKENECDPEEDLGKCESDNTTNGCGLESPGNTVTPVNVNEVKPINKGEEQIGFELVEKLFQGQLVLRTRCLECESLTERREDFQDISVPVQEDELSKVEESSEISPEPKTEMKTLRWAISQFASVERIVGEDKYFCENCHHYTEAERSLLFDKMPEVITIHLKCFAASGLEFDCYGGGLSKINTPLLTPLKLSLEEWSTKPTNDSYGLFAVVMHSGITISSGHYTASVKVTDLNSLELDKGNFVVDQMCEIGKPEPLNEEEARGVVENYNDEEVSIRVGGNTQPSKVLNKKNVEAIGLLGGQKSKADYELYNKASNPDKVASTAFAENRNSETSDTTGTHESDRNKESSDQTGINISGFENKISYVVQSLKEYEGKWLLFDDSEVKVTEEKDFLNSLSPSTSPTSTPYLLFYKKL
Sequence of Luciferin 4-monooxygenase (Photinus pyralis) (P08659 whole entry, looked up): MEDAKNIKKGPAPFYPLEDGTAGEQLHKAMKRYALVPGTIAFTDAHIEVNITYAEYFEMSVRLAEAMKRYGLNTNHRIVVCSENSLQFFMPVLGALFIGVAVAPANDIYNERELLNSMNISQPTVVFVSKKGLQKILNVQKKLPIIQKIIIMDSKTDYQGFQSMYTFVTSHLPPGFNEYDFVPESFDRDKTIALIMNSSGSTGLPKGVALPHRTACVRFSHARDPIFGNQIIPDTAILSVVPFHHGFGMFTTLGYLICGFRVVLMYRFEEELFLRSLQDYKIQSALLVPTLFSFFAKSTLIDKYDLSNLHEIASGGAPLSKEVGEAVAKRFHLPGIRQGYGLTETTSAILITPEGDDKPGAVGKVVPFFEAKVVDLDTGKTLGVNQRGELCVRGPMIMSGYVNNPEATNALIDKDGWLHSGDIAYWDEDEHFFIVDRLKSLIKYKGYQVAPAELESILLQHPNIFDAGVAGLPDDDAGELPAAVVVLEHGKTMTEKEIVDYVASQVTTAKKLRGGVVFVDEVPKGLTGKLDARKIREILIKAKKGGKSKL
Sequence of ATP-dependent 6-phosphofructokinase (Trypanosoma brucei brucei) (O15648 whole entry, looked up): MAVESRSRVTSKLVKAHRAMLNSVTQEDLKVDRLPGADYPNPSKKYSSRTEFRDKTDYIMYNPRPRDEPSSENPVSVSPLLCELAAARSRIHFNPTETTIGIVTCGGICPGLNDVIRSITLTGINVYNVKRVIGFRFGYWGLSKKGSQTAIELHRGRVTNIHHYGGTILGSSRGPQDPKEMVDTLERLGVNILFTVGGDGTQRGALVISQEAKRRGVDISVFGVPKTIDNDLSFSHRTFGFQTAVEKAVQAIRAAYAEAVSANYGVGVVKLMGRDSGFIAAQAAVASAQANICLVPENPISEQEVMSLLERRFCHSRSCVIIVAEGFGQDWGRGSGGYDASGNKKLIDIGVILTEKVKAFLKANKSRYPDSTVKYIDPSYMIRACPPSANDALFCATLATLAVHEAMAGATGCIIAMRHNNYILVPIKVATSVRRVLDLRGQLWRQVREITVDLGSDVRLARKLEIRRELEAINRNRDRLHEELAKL

With `C[C@@H]1COc2c(N3CCN(C)CC3)c(F)cc3c(=O)c(C(=O)O)cn1c23`, the activity change, negative = inhibition is -1.23% (inactive) in test [1] (at 17.2 µM (top of the series)); 11.6% (inactive) in test [1] (at 38 µM (top of the series)); -4.07% (inactive) in [3] (at 17.2 µM (top of the series)); 4.93% (inactive) in [3] (at 38 µM (top of the series)); -0.7% (inactive) in test [10]. Moreover, the Potency entry (in [2]; in [5]; in test [6]; in the test with AS120; in the test with CP238; in the test with CP265) was “inactive” in each case. Also, the Potency result in the test with FAB9 was “inactive”. Moreover, the activity, negative = inhibition is 4.46% (inactive) in test [4] (at 17.2 µM (top of the series)), -5.77% (inactive) in [4] (at 38 µM (top of the series)), 3.1% (inactive) in [13] (parasite line A) and 11.1% (inactive) in test [13] (parasite line B). Also, the compound was classed as inactive in test [7], in test [8], in test [9], in test [11] and in [12]. Also, the max response was -7.85% in test [10] (setting [17]) and -10.5% in test [10] (setting [18]).

On to `c1ccc([C@@H]2CN3CCSC3=N2)cc1`, for which the activity change, negative = inhibition in [1] (at 17.2 µM (top of the series)) is 0.374% (inactive); in test [1] (at 38 µM (top of the series)) it was 8.49% (inactive) and 7.24% (inactive); in [3] (at 17.2 µM (top of the series)), -19.6% (inactive); in test [3] (at 38 µM (top of the series)), -1.25% (inactive) and -14% (inactive); in test [10] it was -1.37% (inactive). For the same compound, the Potency is 31.6 µM (active) and inactive and 10 µM (active) in test [2]; > 46 µM (inactive) and > 20.6 µM (inactive) in test [14]; > 46 µM (inactive) and > 20.6 µM (inactive) in [15]. Also, the values for the activity, negative = inhibition in test [4] (at 17.2 µM (top of the series)) and in test [4] (at 38 µM (top of the series)) were -3.45% (inactive) and 11.8% (inactive), respectively. Further, the Potency result in [5], in test [6] and in test [16] was “inactive” each time. Besides, the compound was called inactive in test [7], in [8] and in [9]. Further, the max response is 3.69% in test [10] (setting [17]) and -1.44% in test [10] (setting [18]).

Turning to `C[C@@H](COc1ccccc1)N(CCCl)Cc1ccccc1`, the activity change, negative = inhibition in test [1] (at 17.2 µM (top of the series)) was -0.257% (inactive); in test [1] (at 38 µM (top of the series)), 0.967% (inactive); in test [3] (at 17.2 µM (top of the series)) it was -10.8% (inactive); in test [3] (at 38 µM (top of the series)) it was -22.8% (inactive); in test [10] it was 0.574% (inactive). Also, the Potency in test [2] was 12.6 µM (active); in test [14] it was > 46 µM (inactive) and > 20.6 µM (inactive); in test [15], > 46 µM (inactive) and > 20.6 µM (inactive). Also, the activity, negative = inhibition in test [4] (at 7.69 µM (top of the series) unless noted) is 1.89% [at 17.2 µM] (inactive). Also, the Potency entry in [5] and in test [6] was “inactive” in each case. The call in test [7], in test [8] and in test [9] was inactive. In addition, the max response in test [10] (setting [17]) is -7.22%; in [10] (setting [18]), -6.85%.

As for `C[C@@H](CCc1ccccc1)NC[C@H](O)c1ccc(O)c(C(N)=O)c1`, the activity change, negative = inhibition was 10.2% (inactive) in [1] (at 17.2 µM (top of the series)); 8.69% (inactive) in test [1] (at 38 µM (top of the series)); -19.2% (inactive) in test [3] (at 17.2 µM (top of the series)); -1.34% (inactive) in test [3] (at 38 µM (top of the series)); -1.75% (inactive) in [10]. Further, the Potency result (in test [2]; in test [5]; in test [6]; in test [16]; in the test with AS120; in the test with CP238) was “inactive” each time. Further, the Potency entry in the test on CP265 and in the test with FAB9 was “inactive” throughout. Besides, the activity, negative = inhibition was -0.55% (inactive) in test [4] (at 17.2 µM (top of the series)) and 4.03% (inactive) in test [4] (at 38 µM (top of the series)). Also, the Potency in test [14] was > 46 µM (inactive) and > 20.6 µM (inactive); in test [15] it was > 46 µM (inactive) and > 20.6 µM (inactive); in test [13] (parasite line B) it was 10 µM (active). The outcome in test [7], in test [9], in test [11] and in test [12] was inactive. Moreover, the values for the max response in test [10] (setting [17]) and in [10] (setting [18]) were -10.3% and -13.3%, respectively.
